PubChem BioAssay AID488899 (Broad Institute, 2010)
Among all 330,000 compounds or so, about 2,800 (0.85%) were called active. The entries come from a sample that favours actives as a whole. A number with no mark means an inactive call.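 The calls were made as follows: active = mean inhibition across replicates of 60% or more, whatever share of single replicates reaches that level; inconclusive = some that reach 60%, reason not given; inactive = mean inhibition across replicates below 60%.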

Assay: MITF transcriptional activity suppression – cell-based, SK-MEL-5, single point, luciferase, primary screen (AID 488899)
Conditions: SK-MEL-5 TRPM1 promoter luciferase, 24 h; at 12.5 µM; active compounds read high

| Structure (SMILES) | inhibition |
| --- | --- |
| CC(C)CC[n+]1ccn(C2=C([O-])c3ccccc3C(=O)/C2=N\S(=O)(=O)c2ccccc2)c1 | 91.1% (active) |
| O=[N+]([O-])c1ccc(N=NNc2ccc([N+](=O)[O-])cc2)cc1 | -19.3% |
| C/C(=N\NC(=O)Cc1ccc(Cl)cc1)c1ccccn1 | 80% (active) |
| Cc1cc([N+](=O)[O-])c(=O)[nH]c1C | -0.774% |
| COc1cc(C)cc(CN2CCC(Cc3ccccc3)CC2)c1O | 2.68% |
| CC(=O)c1nc2ccccc2n1Cc1ccccc1 | 3.29% |
| Cc1cc(NC(=O)CN2CCCC(C)C2)n(-c2nc3ccccc3s2)n1 (stereo not drawn) | 1.1% |
| COC(=O)c1ccc(CN2CCC(CO)(Cc3ccc(OC)cc3)CC2)cc1 | -13% |
| O=C(c1ccccc1)N1CCN(c2ccc([N+](=O)[O-])c(NCc3ccco3)c2)CC1 | 5.6% |
| O=C(Nc1ccccc1Cl)/C(Cl)=C(\Cl)S(=O)c1ccccc1 (stereo not drawn) | 97% (active) |
| COC(=O)C1=C(NC(=O)C(C)(C)C)CCS1 | -3.02% |
| CCN1/C(=C\c2ccc3ccccc3[n+]2CC)Sc2cc(C)ccc21 | 104% (active) |
| COc1cc([N+](=O)[O-])ccc1NC(=O)COC(=O)CCOc1ccc(C)cc1 | 8.46% |
| Cc1ccc2c(O)c(Cc3ccccc3)c(=O)[nH]c2n1 | 2.8% |
| CC1(C)C(=O)C2(CCCCC2)C(=O)OC1c1cccs1 (stereo not drawn) | 4.16% |
| COc1ccc(CCN2C(=O)CC(N3CCC(C(N)=O)CC3)C2=O)cc1OC (stereo not drawn) | 18.7% |
| CC12CN3CCN(CC(C3)/C1=N\NC(=O)c1ccccc1N)C2 | 9.43% |
| Cc1ccc(-n2nc(N)c3c(=O)oc(N(C)C)nc32)cc1 | -8.9% |
| CC1=Nn2c(nnc2-c2ccccc2)SC1 | -0.377% |
| CNC[C@H](CC1CCCCC1)NC[C@H](NCCC1CCCC1)[C@H](C)O | 78.2% (active) |
| CC(C)Nc1nnc(SC(C)C(=O)N(C)C2CCCCC2)s1 (stereo not drawn) | 3.93% |
| COc1ccc2[nH]c3c(c2c1)CCN1C(=O)C(CC(=O)NCCCN(C)C)C[C@H](C(=O)N2CCOCC2)[C@@]31CCC1CCCC1 (stereo partly drawn) | -12.1% |
| Cn1c(=O)n(C)c2cc(S(=O)(=O)N3CCCc4ccccc43)ccc21 | 0.873% |
| CC(C)(C)OC(=O)C[C@@H]1C/C=C\C[C@@H](CC(=O)N[C@H](CO)Cc2ccccc2)C(=O)NC[C@@H](c2ccccc2)OC1=O | 1.12% |

| Structure (SMILES) | inhibition |
| --- | --- |
| O=C(CCl)Nc1ccc(Sc2ccc(NC(=O)CCl)cc2)cc1 | 88.6% (active) |
| Cc1ccc(CNS(=O)(=O)CCNC(=O)c2ccccc2)cc1 | -8.66% |
| COCCSc1nnc(NC(=O)c2cc(OC)c(OC)cc2[N+](=O)[O-])s1 | -2.51% |
| O=C(NCCc1ccccc1)c1cccc(NC(=O)c2ccccc2)c1 | -26.7% |
| COc1ccc2nc(N3CCN(C(=O)c4ccc([N+](=O)[O-])o4)CC3)sc2c1 | 67.3% (active) |
| CC(=O)Nc1ccc(Nc2cc(C)nc(Nc3ccc(NC(C)=O)cc3)n2)cc1 | -5.88% |
| Cc1ccc(OCC(=O)Nc2ccc(NC(=O)c3cccs3)cc2)c(C)c1 | 27.8% |
| COc1ccc(C(CCNCc2ccccc2F)c2ccc(F)cc2)cc1 (stereo not drawn) | -10.4% |
| NC(N)=Nc1nc(-c2ccccc2)c2cc(Cl)ccc2n1 | 85.2% (active) |
| CC(=O)N(C1=C(Cl)C(=O)c2ccccc2C1=O)c1ccc(C(=O)O)cc1 | 11.6% |
| Cc1cccc(-n2ncc(C#N)c2-n2cccc2)c1 | 3.18% |
| COc1ccccc1NC(=O)N(O)C1(C#N)CCCCC1 | -7.2% |
| Cc1ccc(-c2cn3cc([N+](=O)[O-])ccc3n2)cc1 | 48.1% |
| COc1ccc(OC)c(Cc2cnc3nc(N)nc(N)c3c2C)c1 | 8.03% |
| O=C1CC(c2ccccc2)C(c2ccccc2)=NN1 (stereo not drawn) | 5.8% |
| Cc1ccc(-c2nn(C(C)(C)C)c3ncnc(N)c23)cc1 | 3.91% |
| CCN(C(=O)COC(=O)c1c(NC(C)=O)sc(C)c1C)C1CCS(=O)(=O)C1 (stereo not drawn) | 11% |
| CCCOc1ccc(C(=O)C(CCC(CNCC)C(=O)c2ccc(OCCC)cc2)CNCC)cc1 (stereo not drawn) | 102% (active) |
| COc1ccc2c(c1OC)C(=O)OC2Nc1nc(-c2ccccc2)cs1 (stereo not drawn) | 68.6% (active) |
| CCc1nn(-c2cc(Oc3cccc4ccccc34)nc(-c3ccccc3)n2)c(N)c1C#N | 86.1% (active) |
| O=C(N/N=C/c1ccccn1)C12CC3CC(CC(C3)C1)C2 | 0.297% |
| O=C(O)CCCCCNc1ncnc2ccc(Br)cc12 | 1.66% |
| O=C(CCCCCCCC(=O)N1CCCCC1)N1CCCCC1 | 0.359% |
| CN(c1ccc2nc3ccccc3c(=O)n2n1)C1CCCCC1 | 84.7% (active) |

| Structure (SMILES) | inhibition |
| --- | --- |
| Cc1ccc(S(=O)(=O)C2C(=O)NC3(C)CC2c2ccccc2O3)cc1 (stereo not drawn) | 4.13% |
| O=C(CN1CCN(c2ncccn2)CC1)Nc1ccccc1C(F)(F)F | 18.5% |
| CCCCN(C(=O)c1ccc(OC(F)(F)F)cc1)c1c(N)n(CCC)c(=O)[nH]c1=O | -1.56% |
| CCOCCCn1c(NN)nc2ccccc2c1=O | 10.3% |
| CCc1cc(-c2nnc(SCC(=O)NC3CC3)n2C)cs1 | -9% |
| CCN(CC)CCCC(C)n1c2nc(=O)[nH]c(=O)c-2nc2cc(Cl)ccc21 (stereo not drawn) | 83.3% (active) |
| C=CCOc1ccc(/C=C2\SC(=S)N(CCC(=O)O)C2=O)cc1 | 78.2% (active) |
| CCN1C(=O)N[C@@H](c2ccccc2)[C@H](C(C)=O)[C@H]1C | 2.98% |
| CCOc1ccc(N(C)S(=O)(=O)c2cnc[nH]2)cc1 | 6.77% |
| CC(NC(=O)c1ccccc1)C(=O)Nc1ccccc1 (stereo not drawn) | -6.34% |
| O=c1[nH]c2cccnc2n(CCNc2ncc(C(F)(F)F)cc2Cl)c1=O | -3.01% |
| Cc1ccc(S(=O)(=O)CC(=O)Nc2nnc(C)s2)cc1 | 7.41% |
| O=C(Cn1ccc2cc(S(=O)(=O)N3CCCC3)ccc21)NCc1ccccc1 | -7.14% |
| CC1C(C)N(C(=O)CCl)c2ccccc2N1C(=O)CCl (stereo not drawn) | 91.3% (active) |
| COc1ccc(C(=O)NCC(=O)N/N=C/c2ccc([N+](=O)[O-])o2)cc1OC | 10.3% |
| COc1ccc(NC(=O)N2CCCC2C(=O)NCc2ccccc2Cl)cc1 (stereo not drawn) | 11.5% |
| Clc1cccc(-c2nc(NCC3CCCO3)c3ccccc3n2)c1 (stereo not drawn) | -7.27% |
| Cc1ccc(/C=N/NC(=O)C2=NNC(c3ccccc3)(c3ccccc3)C2)c(O)c1 | 76.5% (active) |
| COc1cc(OC)cc(-c2c(-c3cccs3)c3cc(-c4ccc(OC)cc4F)ccc3n2C)c1 | 13.6% |
| CSCCC(NS(=O)(=O)c1ccc2c(c1)oc(=O)n2C)C(=O)NC1CCCc2ccccc21 (stereo not drawn) | 4.17% |
| CN(CC(=O)O)C(=O)c1ccccc1 | -4.07% |
| Cc1nc(N)nc(Cl)c1CCC1OCCO1 | -7.11% |
| CC1CN(C(=O)CCC(=O)NCc2cccnc2)c2ccccc2O1 (stereo not drawn) | -4.62% |
| COC(=O)Cn1cc(/C=C/[N+](=O)[O-])c2ccccc21 | 1.38% |

| Structure (SMILES) | inhibition |
| --- | --- |
| CCOC(=O)CCC(NC(=O)c1ccc(CNc2nc3cc(C(F)(F)F)ccc3nc2C(=O)OCC)cc1)C(=O)OCC (stereo not drawn) | 3.92% |
| CC(C)(c1ccccc1)c1ccc(OCCN)cc1 | -6.11% |
| O=C(C[C@H]1C[C@H](C(=O)N2CCOCC2)[C@@]2(CCC3CCCC3)c3[nH]c4ccc(Cl)cc4c3CCN2C1=O)NCc1ccco1 | 21.2% |
| O=C1[C@@H](c2ccccc2)[C@@H](c2ccccc2)N1c1cccnc1 | -10.4% |
| CCOc1cc(/C=C(/C#N)c2ccc(Cl)cc2)cc(Cl)c1OCC(=O)O | 98.2% (active) |
| O=C1/C(=C\c2ccc([N+](=O)[O-])cc2)CS(=O)(=O)C/C1=C/c1ccc([N+](=O)[O-])cc1 | 106% (active) |
| CCNC(=S)NCC | 5.56% |
| COc1ccc(N2C(=O)C(CC(=O)Nc3ccccc3)N(Cc3ccc(OC)c(OC)c3)C2=O)cc1 (stereo not drawn) | -7.22% |
| O=c1ccn([C@@H]2O[C@H](CNS(=O)(=O)c3cc4ccccc4s3)[C@@H](O)[C@H]2O)c(=O)[nH]1 | -0.592% |
| COc1ccc(-n2c(C)nn(CC3CC3)c2=O)cc1 | -0.556% |
| Cc1ccc(CN2CC(C(=O)N3CCN(S(=O)(=O)c4ccccc4)CC3)CC2=O)cc1 (stereo not drawn) | -1.06% |
| CN(/N=C/c1ccccc1)C(=S)c1ccccc1 | 1.77% |
| O=C(OC12CC3CC(CC(C3)C1)C2)c1ccc(NCc2cc(O)ccc2O)cc1 | 66.6% (active) |
| CCCOc1ccc(/C=N/NC(=O)C2CC2)c(OCCC)c1 | -7.21% |
| O=C(NN=Cc1ccccc1O)NN=Cc1ccccc1O | 22.9% |
| CCOC(=O)c1ccc(NC(=O)c2c(N)n(C)c(=O)[nH]c2=O)cc1 | -48.3% |
| CC(C)[C@@H](NC(=O)OC(C)(C)C)C(=O)NCC1CCC(C(=O)N[C@@H](Cc2ccccc2)C(=O)O)CC1 (stereo partly drawn) | -3.13% |
| O=C(CC1Sc2ccccc2NC1=O)NNc1ccc(Cl)c(Cl)c1 (stereo not drawn) | -0.562% |
| Cc1cc2oc3ccc(NCCC4CCCN4C)cc3c(=O)c2cc1C (stereo not drawn) | 82.2% (active) |
| O=C(Nc1cc2c3c(c1)C1CCCC1CN3CC1CCCC21)c1ccc([N+](=O)[O-])cc1 (stereo not drawn) | 1.02% |
| COC(=O)C1CCN(CC(N)=O)CC1 | -7.19% |
